PubChem BioAssay AID651821 (The Scripps Research Institute Molecular Screening Center, 2012)
In all, about 370,000 compounds went through this assay and about 4,700 (1.3%) were called active. The sample holds actives, similar compounds and a random draw of the others, so the mix is not that of the screen.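 The calls were made as follows: active = inhibition above the plate cutoff, the mean of all test compounds on that plate plus 3 SD (cut at about 35% in these data); inactive = the rest.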

Assay: binders of r(CAG) RNA repeats, primary screen, biochemical, fluorescence (AID 651821);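 also: 0% = DMSO alone and 100% = 100 µM mitoxantrone as full dye displacement; higher means more dye released from RNA so lower well fluorescence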
Details: r(CAG) RNA repeat, TO-PRO-1 dye displacement fluorescence; at 3 µM; stronger effect = higher value

SMILES | inhibition
CC1(C(=O)NS(=O)(=O)Cc2cccc(Cl)c2)CCN1C(=O)Cc1ccccc1 (configuration not stated) | 12.6% (inactive)
COC(=O)C(Cc1c[nH]c2ccccc12)NC(=O)CCNC(=O)c1ccco1 (configuration not stated) | 2% (inactive)
O=C(C(=O)N1CCC(CNC(=O)c2cccnc2Cl)CC1)c1cccs1 | 2.4% (inactive)
CCOC(=O)N1CCN(C(=O)C[C@@H]2C(=O)N(CCc3ccc(Cl)cc3)C3=CCCC[C@]32C(=O)OCC)CC1 | 3.44% (inactive)
O=C(NC(=S)N1CCc2ccccc21)c1ccco1 | 0.88% (inactive)
COc1ccc(-c2cc(=O)oc3cc(OCC(=O)N[C@@H](Cc4c[nH]c5ccccc45)C(=O)O)ccc23)cc1 | 55.5% (active)
CC(C)CNc1cccc2c1S(=O)(=O)N(Cc1cn(Cc3ccc(Cl)cc3)nn1)Cc1ccccc1O2 | 5.62% (inactive)
CN1CCc2ccccc2C1Cc1ccccc1NC(=O)c1sc2ccccc2c1Cl (configuration not stated) | -0.7% (inactive)
O=C(C(=O)N1CCC(c2ccccc2)CC1)c1ccccc1 | 1.3% (inactive)
Cc1ccc(NC(=O)CC2S/C(=N/N=C3\CCCc4ccccc43)NC2=O)cc1 (configuration not stated) | 42.2% (active)
CCOC(=O)C1Nc2ccc(C(F)(F)F)cc2C2C=CCC12 (configuration not stated) | 60.5% (active)
O=C(O)c1c(NC(=O)N2CCCC2)sc2c1CCCC2 | 3.93% (inactive)
CN(Cc1ccccc1)S(=O)(=O)c1nnc(NC(=O)c2ccccc2F)s1 | 54.3% (active)
O=C(NCCOc1ccccc1F)Nc1ccc(Br)cc1 | 5.19% (inactive)
COc1ccc(S(=O)(=O)/N=C2\C=C(NS(=O)(=O)c3ccccc3)C(=O)c3ccccc32)cc1 | 63.6% (active)
COC(=O)[C@]12C[C@H](CC(=O)NCc3cccc4ccccc34)C(=O)N(CCc3ccc(OC)c(OC)c3)C1=C[C@H](C1CCCC1)O[C@@H]2C | 6.55% (inactive)
O=C(NNC(=S)NC(=O)c1cn(-c2ccccc2)nc1-c1ccccc1)c1ccncc1 | 42.5% (active)
Cc1cc(C)c2oc(C(=O)Nc3ccc(S(=O)(=O)Nc4nccc(C)n4)cc3)cc(=O)c2c1 | 1.83% (inactive)
CC(C)(C)CC(=O)Nc1nc(C(N)Cc2ccc(C(F)(F)F)cc2)cs1 (configuration not stated) | 1.66% (inactive)
COc1ccccc1C(=O)Nc1nc2nc(-c3ccccc3)cc(=O)n2[nH]1 | 7.94% (inactive)
CC(c1ccc(N)cc1)c1cn(C)c2ccccc12 (configuration not stated) | 7.15% (inactive)

SMILES | inhibition
NC(=O)c1c(Nc2nc3c(F)cccc3s2)sc2c1CCCC2 | 52.5% (active)
O=C(O)c1ccc(N=NN2CCOCC2)cc1 | 3% (inactive)
CN1C(=O)C(Br)(Br)CC1c1cccnc1 (configuration not stated) | 1.36% (inactive)
O=S(=O)(Nc1ncnc2sccc12)c1cccc(F)c1 | 5.08% (inactive)
C[C@H]1CN([C@@H](C)CO)C(=O)CCCn2nncc2CO[C@@H]1CN(C)C(=O)Nc1ccc(N2CCN(C)CC2)cc1 | 4.52% (inactive)
CC1(C(=O)NS(=O)(=O)c2ccccc2)CCN1C(=O)Cc1ccc(-c2ccccc2)cc1 (configuration not stated) | 41.7% (active)
COc1ccc(-n2c(SCC(=O)NC3CCCC3)nnc2-c2ccncc2)cc1 | 3.34% (inactive)
COc1cccc(CNC(=O)[C@H]2CCCN2C(=O)[C@H]2CCCN2C(=O)c2cc(F)cc(F)c2)c1 | -1.44% (inactive)
COc1cccc(-c2coc3cc4oc(=O)c(CC(=O)O)c(C)c4cc23)c1 | 46.5% (active)
CCCCCNC(=O)C(c1ccc(OC)cc1)n1c(=O)c(-c2ccccc2)nc2ccccc21 (configuration not stated) | 7.62% (inactive)
CCOC(=O)C1=C(C(=O)OCC)C2N(Cc3ccc(C#N)cc3)c3ccccc3[C@@]23C[C@@H](C(=O)OC)N(S(=O)(=O)c2ccc(F)cc2)C3=N1 (some centres not stated) | 15.6% (inactive)
COc1ccc(C(C)(NC(C)=O)c2nc(-c3ccc(S(C)(=O)=O)cc3)cs2)cc1 (configuration not stated) | -0.32% (inactive)
COc1ccc(CNC(=O)COC(=O)C2=Cc3ccccc3OC2)cc1 | 78.9% (active)
COC(=O)C1=C(C(=O)OC)C2C=C(C(C)C)C1C(=O)C2(C)O (configuration not stated) | 2.51% (inactive)
CCOC(=O)[C@@]12CCC3=C1N(CCC3)C(=O)[C@H](CC(=O)N1CCN(C(=O)c3ccco3)CC1)C2 | 4.55% (inactive)
CCCCCC(O)c1cccc(OCc2ccc3ccccc3n2)c1 (configuration not stated) | 1.42% (inactive)
O=C(c1ccncc1)N1CC[C@H]2[C@H](CCCN2Cc2ccc(F)cc2)C1 | -0.17% (inactive)
N#Cc1ccc(OCCCN2CCC(C(O)(c3ccccc3)c3ccccc3)CC2)c(F)c1 | -1.54% (inactive)
Cc1ccc(Sc2cc(C(=O)c3ccccc3C(=O)O)ccc2[N+](=O)[O-])cc1 | 72.1% (active)
C=CCN1[C@H](CC(C)C)COc2cccc(N3CCCC3)c2S1(=O)=O | 8.14% (inactive)
CCC(C)Cn1c(O)cc2nn(-c3nc4ccccc4s3)c(=O)c-2c1C (configuration not stated) | 56.8% (active)

SMILES | inhibition
CC(c1c[nH]c2ccccc12)c1c(-c2ccccc2)n(C)c2ccccc12 (configuration not stated) | 8.54% (inactive)
O=c1oc2ccccc2c(NC2CCCCC2)c1NS(=O)(=O)c1ccc(Cl)cc1 | 5.21% (inactive)
C[C@@H]1ON(C)[C@H]2C[C@H]3c4[nH]c5cccc(-c6ccc7c(c6)OCO7)c5c4CCN3C[C@@H]12 | 6.14% (inactive)
COc1ccc(OC)c(NC(=O)CSc2nc(N)c(-c3ccccc3)c(=O)[nH]2)c1 | 4.81% (inactive)
Cc1ccc2nc(CN(C)C(=O)[C@@H](Cc3ccccc3)NC(=O)[C@H]3O[C@@H](n4ccc(=O)[nH]c4=O)[C@H](O)[C@@H]3O)[nH]c2c1 | 0.21% (inactive)
COc1ccc(-c2cc(=O)oc3cc(OC(C)C(=O)NCC4CCC(C(=O)O)CC4)ccc23)cc1 (configuration not stated) | 8.77% (inactive)
Cc1cc(OCCCC(=O)Nc2cc(S(=O)(=O)N3CCOCC3)ccc2N2CCOCC2)ccc1Cl | 2.46% (inactive)
CC(=O)NC(c1ccccc1)c1nc(-c2cccc(C(C)C)c2)cs1 (configuration not stated) | 0.86% (inactive)
COc1ccc(Br)c2c1C(=O)CC2 | -1.62% (inactive)
CCCCOCC1CN(CCCC)S(=O)(=O)c2c(Oc3ccc(F)cc3)cccc2O1 (configuration not stated) | 2.41% (inactive)
COC(=O)c1sccc1NC(=O)CSc1ccccc1NS(=O)(=O)c1cc(Cl)ccc1Cl | 59.2% (active)
COC(=O)c1c(NC(=O)CN2C(=O)NC(CCc3ccccc3)C2=O)sc2c1CCCCC2 (configuration not stated) | 10% (inactive)
CC(Oc1ccc2ccccc2c1)C(=O)NNC(=S)NC(=O)c1ccco1 (configuration not stated) | 48.2% (active)
Cc1ccc(NC(=O)CSc2nn3c(=O)c(C)nnc3s2)cc1Cl | 2.36% (inactive)
CCOC(=O)c1cnc(SCC(=O)Nc2cccc(OC)c2)nc1N | 1.08% (inactive)
CC(C)(C)c1ccc(S(=O)(=O)NC(=O)C2(C)CCN2C(=O)CC2CC2)cc1 (configuration not stated) | 5.41% (inactive)
O=C(CSc1nnc(-c2cccc(Cl)c2)n1Cc1ccco1)Nc1ccc(OCc2ccccc2)cc1 | 8.04% (inactive)
CC1(NC(=O)CCS(=O)(=O)c2ccc(Cl)cc2)CCS(=O)(=O)C1 (configuration not stated) | 2.03% (inactive)
Cc1ccc(C2=CCN(C)C(=O)N2c2ccc(Cl)cc2)cc1 | 6.97% (inactive)
CC(=O)OC12CCCN(C1)/C(=C/c1ccncc1)C2 (configuration not stated) | 3.52% (inactive)
C[C@@H](NC(=O)c1ccccc1OCC(=O)Nc1ccc(I)cc1)C(=O)N(C)Cc1ccccc1 | 5.02% (inactive)

SMILES | inhibition
Cc1ccc(C)c2c1cc(C)c1nnc(SCC(=O)Nc3cccc(C(=O)O)c3)n12 | 2.06% (inactive)
CN(C)CCCCCN(C)Cc1cc2ccccc2o1 | -1.3% (inactive)
COC(=O)[C@]12C[C@H](CC(=O)NCc3ccccc3)C(=O)N(Cc3ccccc3)C1=C[C@H](COCc1ccccc1)O[C@@H]2C | 8.61% (inactive)
C=CCN1C(=O)[C@@H](CC(=O)NCCCOCCCC)[C@]2(C(=O)OCC)CCCCC/C=C/12 | 0.69% (inactive)
O=C(N/N=C/c1cccnc1)c1cc2ccccc2cc1O | 46.1% (active)
COC(=O)N1Cc2ccnnc2CC1c1ccccc1Br (configuration not stated) | 3.21% (inactive)
CC(C)[C@H]1COCCS(=O)(=O)N1Cc1ccccc1-c1cccc2c1sc1ccccc12 | 9.63% (inactive)
C=C(C)CNC(=S)Nc1ccc(S(=O)(=O)Nc2cnc3ccccc3n2)cc1 | 19.2% (inactive)
Cc1ccccc1C(=O)N[C@H](C(=O)N1CCC[C@H]1C(=O)NCc1ccccc1)C(C)C | 0.37% (inactive)
N#Cc1c(-c2ccc(F)cc2)cc(C2CC2)nc1SCC(=O)c1cccs1 | 1.58% (inactive)
CC(=O)c1ccc(NC(=O)C2CC(=O)Nc3nc4ccccc4n32)cc1 (configuration not stated) | 2.8% (inactive)
CCOc1cc(/C=C2/N=C(c3ccc(C(C)(C)C)cc3)OC2=O)cc(Cl)c1OS(C)(=O)=O | 67% (active)
CC(C)CNc1cccc2c1S(=O)(=O)N[C@H](CC(C)C)CO2 | -1.29% (inactive)
O=C(O)/C(=C/c1cccnc1)NC(=O)c1ccccc1 | 1.01% (inactive)
CCCOc1ccc(Oc2c(Cl)cnn(Cc3cccc4ccccc34)c2=O)cc1 | 6.74% (inactive)
CCOC(=O)c1nnn(CC(=O)Nc2cccc(F)c2)c1C(=O)OCC | -2.22% (inactive)
COc1ccc([C@H]2OC(=O)C[C@H]2C(=O)N2CCN(c3ccccc3F)CC2)cc1OC | -0.41% (inactive)
CCCC1=Nc2cc(C(=O)NCc3ccco3)ccc2Sc2ccccc21 | 2.23% (inactive)
COc1cc(C(=O)Nn2c(O)c(C3=c4ccccc4=NC3=O)sc2=S)ccc1O | 50.1% (active)
